High-throughput results (PubChem)
NF-kB neuron act: NF-kB expression increase, human neuronal cells; actives 1.6% (n = 190,000); AID 1239; NF-kB reporter expression; active compounds read high; fold change at 12.5 µM; in the data active means fold change above about 3.3
hgDAF12 agonist: activates the H. glycines DAF-12 receptor ligand-binding domain; HEK293 GAL4-hgDAF12 UAS-luciferase reporter, agonist luminescence; normalized to butyrate control; activation, % at 6.8 µM; actives 1.8% (n = 370,000);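 active means activation above a cutoff set at the mean of all screened compounds plus 3 SD, cut at about 10% in these data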;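 further: 0% = DMSO wells and 100% = sodium butyrate wells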
APP 5'UTR act: activates APP 5'UTR luciferase reporter; SH-SY5Y APP 5'UTR luciferase reporter, luminescence; zero percent = DMSO vehicle wells; activation, % at 2 µM; actives 1% (n = 190,000); AID 1276;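 active means activation above a set limit, based on mean plus 3 SD of controls, cut at about 140% in these data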
hcDAF12 agonist: H. contortus DAF-12 activation, primary screen. HEK293 hcDAF-12 lit1-tk-luc reporter, luminescence; 0% DMSO, 100% Δ7-dafachronic acid. activation, % at 6.8 µM. AID 652067. actives 1.4% (n = 370,000);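 active means activation above the mean of all tested compounds plus 3 SD, cut at about 5.5% in these data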;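 further: 100% = response to 3 µM Δ7-dafachronic acid high control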
ssDAF-12 act: activates DAF-12 receptor from parasite S. stercoralis; HEK293 ssDAF-12/GRIP1 lit1-tk-luc reporter, luminescence; % of 3 µM dafachronic acid response; activation, % at 6.8 µM; actives 1% (n = 370,000);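 active means activation above the mean over all tested compounds plus 3 SD, cut at about 0.9% in these data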;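 further: 0% = DMSO-only wells and 100% = 3 µM delta7-dafachronic acid wells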
An asterisk follows results filed as active; / = no result shown. Sampled rows, rich in hits. Any-hit rate of the full collection: about 3.4%.

SMILES | NF-kB neuron act | hgDAF12 agonist | APP 5'UTR act | hcDAF12 agonist | ssDAF-12 act
C(=C\c1nccc2c1[nH]c1ccccc12)/c1ccccc1 | / | 7 | / | 5 | -1
CCCCc1nn2c(N)c(/C=C3\C=Nc4ccccc43)c(=O)nc2s1 | 1.1 | -3 | 8 | 4 | 2.7*
O=C(Nc1nc2ccccc2[nH]1)C1CCCO1 (centres undefined) | 1.8 | 4 | 30 | -1 | -2
CCOc1ccccc1-c1nnc(SCC(=O)NC2CC2)n1CC | / | 3 | / | 4 | 1.1*
COC(=O)[C@]12C[C@H](CC(=O)NCC34CC5CC(CC(C5)C3)C4)C(=O)N(CCc3ccc(OC)c(OC)c3)C1=C[C@H](C1CCCC1)O[C@@H]2C | / | -5 | / | -2 | -1
O=C(CSc1nccc(-c2cccs2)n1)Nc1cccc(Cl)c1Cl | / | 1 | / | 2 | 1.1*
C[C@@H]1CCN(C2CC2)S(=O)(=O)c2c(cccc2N2CC[C@@H](O)C2)O1 | / | 0 | / | -1 | -1
Cc1ccsc1/C=N\NC(=O)c1ccc2c(c1)OCO2 | 4.3* | 10 | 132 | 4 | -1
Cc1ccc2sc(NNC(=O)c3cc(=O)c4ccccc4o3)nc2c1C | 1.4 | 3 | 11 | 2 | 0
Cc1nc(-c2ccc(NC(=O)CC(C)C)cc2)cs1 | 1.1 | 13* | 41 | 4 | -1
COC(=O)[C@]12C[C@H](CC(=O)N3CCN(C(=O)c4ccco4)CC3)C(=O)N(Cc3cccc4ccccc34)C1=C[C@H](C1CCCC1)O[C@@H]2C | / | -4 | / | -1 | -1
C/C(=N\Nc1ccc(F)cc1F)c1ccc(N2CCOCC2)cc1 | 1.2 | -3 | 17 | 2 | 0
O=C(/C=C/c1ccco1)Nc1ccc2c(c1)OCO2 | 4.6* | 12* | 120 | 2 | 0
CC1CCN(c2nc3ccc(C(=O)NCCCN4CCCCC4)cc3s2)CC1 | / | 11* | / | 3 | 0
Cc1cc([N+](=O)[O-])nn1CC(=O)N(C)C1CCCCC1 | / | 0 | / | 6.3* | 1
O=C(N/N=C/c1cccs1)c1cc(-c2ccc3ccccc3c2)n[nH]1 | 1.3 | 11* | 9 | 2 | 0
CC(C)C(=O)OCCCN1C(=O)CCC12CCC(c1ccccc1)CC2 (centres undefined) | / | -2 | / | 2 | -1
O=C(N/N=C\c1cc2c(cc1[N+](=O)[O-])OCO2)c1cccs1 | / | 2 | / | 0 | 0
Cc1ccc(-c2nc3cc(NC(=O)C(C)C)ccc3o2)cc1C | 0.98 | -3 | 160* | 1 | -1
CCc1nnc(NC(=O)CSc2ccc(-c3ccc(C)cc3)nn2)s1 | 1.3 | 4 | 38 | 3 | -2
Cc1cc(C(=O)NNC(=O)c2ccc(Cl)cc2)no1 | / | -1 | / | 0 | -1
Cn1c(=O)oc2cc(S(=O)(=O)N3CCN(c4cccc(C(F)(F)F)c4)CC3)ccc21 | / | 0 | / | -2 | -2
CCC(=O)Nc1sc(C(=O)Nc2ccccc2F)c(C)c1C(=O)OC | 1.1 | 13* | 66 | 4 | 0
COc1cc(C(c2c(C)[nH][nH]c2=O)c2c(C)[nH][nH]c2=O)ccc1OCc1ccc([N+](=O)[O-])cc1 | 3.8* | 2 | / | 0 | -1
Cc1cccc(NC(=O)c2ccc3c(Cl)c4c(nc3c2)CCCC4)n1 | 0.77 | 4 | 160* | -1 | -1
SMILES | NF-kB neuron act | hgDAF12 agonist | APP 5'UTR act | hcDAF12 agonist | ssDAF-12 act
CCOC(=O)N1CCN(C(=O)C[C@H]2C[C@@]3(C(=O)OC)C(=C[C@H](C(C)C)O[C@@H]3C3CC3)N(Cc3ccco3)C2=O)CC1 | / | -2 | / | -2 | -1
C/C(=N\NC(=O)c1ccc(Br)cc1)c1ccccc1 | 5.7* | 1 | 97 | -1 | -1
Oc1ccc(-c2csc(-c3cccnc3)n2)cc1O | / | 13* | / | 0 | 0
Nc1ccc(N2CCN(c3ccc(Cl)c(Cl)c3)CC2)cc1 | 3.4* | 0 | -32 | 1 | -1
Fc1ccc(NCc2cn3ccccc3n2)cc1 | 2.2 | 9 | 36 | 2 | -1
COC(=O)C(=Cc1ccc(OCc2ccc([N+](=O)[O-])cc2)c(OC)c1)C(=O)OC | 4.4* | 4 | 17 | 2 | -2
O=C(Nc1ccccc1F)O[C@@H]1CC[C@@]23CCCN2C(=O)CCC[C@H]3C1 | / | 0 | / | 1 | -1
C[C@H]1[C@@H](OC(=O)NCc2ccco2)CC[C@@]23CCCN2C(=O)CCC[C@@H]13 | / | 4 | / | 0 | -1
O=C(CSc1nnc(-c2cccs2)n1Cc1ccco1)Nc1ccc(Oc2ccccc2)cc1 | / | -6 | / | -2 | -2
Cc1ccc(NC(=S)Nc2cccc3ccccc23)cc1 | / | 1 | / | 3 | 1.0*
